Experimental data published in PubChem BioAssay AID1159580 (chemical genetic matrix, 2015).
Values joined by “and” are separate entries in the source; they are usually repeats but may differ in a detail not shown here. Identical values can stand only once. Out of some 5,500 compounds screened, about 2,000 (36%) were called active. Another 18% or so got no clear call; they are omitted. Rule as the data show it: active = normalized growth mostly below about 0.91 (no sharp cut-off); inconclusive = no clear call, values can overlap the other calls; inactive = mostly above about 0.92. This is one part of the list.

Test: chemical genetic growth profiling, strain panel (AID 1159580);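 also: tested at 20 µM; growth read once vehicle control cultures reached saturation at 30 °C; 1 = growth at the plate median or of vehicle wells; lower values mean less growth of the strain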
Settings: S. cerevisiae deletion strains, growth OD

Measured: normalized growth

NC(=O)NC(=O)Cc1ccccc1
inactive: locus YAL013W, strain DEP1, active compounds read low 1.03 | locus YAL021C, strain ccr4, active compounds read low 0.999 | locus YAL026C, strain drs2, active compounds read low 0.976 | locus YAL030W, strain snc1, active compounds read low 0.995 | locus YBL061C, strain skt5, active compounds read low 0.975 | locus YBR009C, strain hhf1, active compounds read low 1.04 | locus YBR021W, strain FUR4, active compounds read low 1.02 | locus YBR023C, strain chs3, active compounds read low 0.974 | locus YBR171W, strain sec66, active compounds read low 0.992 | locus YBR229C, strain ROT2, active compounds read low 0.995 | locus YBR231C, strain swc5, active compounds read low 1.01 | locus YBR279W, strain paf1, active compounds read low 0.979 | locus YCL011C, strain gbp2, active compounds read low 0.961 | locus YCL016C, strain dcc1, active compounds read low 0.96 | locus YCL029C, strain bik1, active compounds read low 0.997 | locus YCL069W, strain vba3, active compounds read low 1.01 | locus YCR088W, strain abp1, active compounds read low 0.993 | locus YDL005C, strain med2, active compounds read low 0.98 | locus YDL035C, strain GPR1, active compounds read low 1.02 | locus YDL040C, strain nat1, active compounds read low 0.991 | locus YDL074C, strain BRE1, active compounds read low 1.16 | locus YDL101C, strain DUN1, active compounds read low 1 | locus YDL134C, strain PPH21, active compounds read low 1 | locus YDL185W, strain tfp1, active compounds read low 0.992 | locus YDL192W, strain arf1, active compounds read low 0.991 | locus YDR001C, strain nth1, active compounds read low 0.98 | locus YDR069C, strain doa4, active compounds read low 0.99 | locus YDR101C, strain arx1, active compounds read low 0.994 | locus YDR137W, strain rgp1, active compounds read low 0.979 | locus YDR150W, strain NUM1, active compounds read low 1.01 | locus YDR159W, strain sac3, active compounds read low 0.997 | locus YDR162C, strain NBP2, active compounds read low 1.04 | locus YDR195W, strain ref2 0.994 | locus YDR297W, strain sur2, active compounds read low 0.996 | locus YDR318W, strain mcm21, active compounds read low 0.993 | locus YDR334W, strain swr1, active compounds read low 0.978 | locus YDR335W, strain msn5, active compounds read low 0.964 | locus YDR388W, active compounds read low 0.995 | locus YDR392W, strain spt3, active compounds read low 0.916 | locus YDR502C, strain sam2, active compounds read low 1.01 | locus YEL003W, strain gim4, active compounds read low 0.998 | locus YEL037C, strain rad23, active compounds read low 0.983 | locus YEL061C, strain CIN8 (second series), active compounds read low 0.976 | locus YEL061C, strain CIN8, active compounds read low 1.03 | locus YER015W, strain faa2, active compounds read low 0.99 | locus YER016W, strain bim1, active compounds read low 0.96 | locus YER110C, active compounds read low 0.998 | locus YER111C, strain swi4, active compounds read low 0.981 | locus YER155C, strain BEM2 (second series), active compounds read low 1.04 | locus YER155C, strain BEM2, active compounds read low 1 | locus YER167W, strain BCK2, active compounds read low 1 | locus YFR010W, strain ubp6, active compounds read low 1.01 | locus YGL078C, strain dbp3, active compounds read low 1 | locus YGL086W, strain mad1, active compounds read low 0.995 | locus YGL167C, strain pmr1, active compounds read low 1 | locus YGL173C, strain kem1, active compounds read low 1.04 | locus YGL227W, strain vid30, active compounds read low 1 | locus YGL240W, strain doc1, active compounds read low 1.04 | locus YGL248W, strain PDE1, active compounds read low 1 | locus YGL253W, strain hxk2, active compounds read low 0.955 | locus YGR078C, strain PAC10, active compounds read low 1.01 | locus YGR135W, strain pre9, active compounds read low 0.993 | locus YGR229C, strain SMI1, active compounds read low 1.13 | locus YGR252W, strain gcn5, active compounds read low 1.14 | locus YHR013C, strain ard1, active compounds read low 0.964 | locus YHR027C, strain rpn1, active compounds read low 0.999 | locus YHR030C, strain SLT2, active compounds read low 1 and 0.964 | locus YHR079C, strain IRE1 (second series), active compounds read low 1 | locus YHR079C, strain IRE1, active compounds read low 0.978 | locus YHR094C, strain hxt1, active compounds read low 1 | locus YHR129C, strain ARP1, active compounds read low 1 | locus YHR142W, strain chs7, active compounds read low 0.931 | locus YHR200W, strain rpn10, active compounds read low 0.991 | locus YIL066C, strain RNR3, active compounds read low 1.01 | locus YIL073C, strain SPO22, active compounds read low 0.979 | locus YIL125W, strain kgd1, active compounds read low 1 | locus YIR030C, strain dcg1, active compounds read low 0.995 | locus YJL092W, strain hpr5, active compounds read low 0.977 | locus YJL095W, strain BCK1 (second series), active compounds read low 0.967 | locus YJL095W, strain BCK1, active compounds read low 1.04 and 0.989 | locus YJL115W, strain asf1, active compounds read low 0.957 | locus YJL129C, strain trk1, active compounds read low 0.955 | locus YJL134W, strain LCB3, active compounds read low 1.01 | locus YJL154C, strain vps35, active compounds read low 0.984 | locus YJL164C, strain tpk1, active compounds read low 0.998 | locus YJL166W, strain qcr8, active compounds read low 1 | locus YJL168C, strain set2, active compounds read low 0.997 | locus YJL187C, strain SWE1 (second series), active compounds read low 0.995 | locus YJL187C, strain SWE1, active compounds read low 0.994 | locus YJR043C, strain POL32, active compounds read low 1.03 | locus YJR066W, strain TOR1, active compounds read low 0.931
